Laboratory results from PubChem BioAssay (Tox21).
Where “and” joins values, the source holds several entries; their conditions need not be identical. Identical values can stand only once. A number with no mark means an inactive call. Results filed as inconclusive are left out. A call without a number means that no potency is given here. Calls of active or inactive are those of the source. Unless noted, the call rests on the fitted dose curve; in most records, active means well fitted curve in the direction sought with a large enough effect in the repeat runs; inconclusive means weak or mixed curves; inactive means no such curve, though single readings can be large; an effect the other way counts as inactive or inconclusive.

Key:
[1] = qHTS assay for small molecules that induce genotoxicity in human embryonic kidney cells expressing luciferase-tagged ATAD5 (AID 651632); further: nearly all actives have a fitted effect of over 15% in size
Outline: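 Increased luciferase signal from ATAD5-tagged reporter cells indicates DNA-damage-driven ATAD5 induction. HEK293T cells are treated for 16 hr at 37C before detection with Amplite.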

[2] = qHTS assay to test for compound auto fluorescence at 535 nm (green) in HepG2 cells (AID 720675)
[3] = qHTS assay to test for compound auto fluorescence at 460 nm (blue) in HEK293 cells (AID 720678)
Outline: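 Blue read-out at excitation 405 nm and emission 460 nm follows overnight compound exposure of HEK293 cells at 37C in 5% CO2. Activity is given as auto fluorescence equivalency to triamterene.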

[4] = qHTS assay to test for compound auto fluorescence at 535 nm (green) in HEK293 cells (AID 720680)
[5] = qHTS assay to test for compound auto fluorescence at 460 nm (blue) in HEK293 cell free culture (AID 720681)
Outline: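 Test compounds were pinned into cell-free culture medium (DMEM with 10% FBS) and fluorescence was read directly at Ex/Em 405/460 nm. Signals were expressed as fluorescence equivalents of triamterene, with DMSO vehicle as control.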

[6] = qHTS assay to test for compound auto fluorescence at 535 nm (green) in HEK293 cell free culture (AID 720682)
Outline: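 Each library compound, or DMSO control, is added by pintool to medium alone, comprising DMEM and 10% FBS. Emission at 535 nm following 485 nm excitation is quantified against fluorescein.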

[7] = qHTS assay to test for compound auto fluorescence at 460 nm (blue) in HepG2 cell free culture (AID 720685)
Outline: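 Compound (23 nL) or DMSO pinned into cell-free MEM with 10% FBS; blue fluorescence read at 405/460 nm excitation/emission, expressed as auto-fluorescence equivalency to triamterene.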

[8] = qHTS assay to test for compound auto fluorescence at 535 nm (green) in HepG2 cell free culture (AID 720686)
[9] = qHTS assay to identify small molecule antagonists of the estrogen related receptor (ERR) signaling pathway from Tox21 library (AID 1224848); further: nearly all actives have a fitted effect of over 50% in size; further: potency means the concentration at half of the fitted maximal effect
Outline: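 Screening used an ERR reporter line supplied by NTP, exposed for 18 h at 37 C to library compounds delivered in DMSO. Signal was luciferase luminescence developed with ONE-Glo at room temperature for 30 min.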

[10] = biological target: Estrogen receptor (Homo sapiens) (UniProt P03372); assay: qHTS assay to identify small molecule antagonists of the estrogen receptor alpha (ER-alpha) signaling pathway using the BG1 cell line in the presence of 0.1 nM 17-beta-estradiol (AID 1259244); further: nearly all actives have a fitted effect of over 50% in size; further: potency means the concentration at half of the fitted maximal effect
Outline: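 After 5 days in hormone-depleted medium (charcoal-stripped serum, no phenol red), VM7Luc4E2 cells were seeded, incubated 24 h, then co-treated with compound and 0.1 nM (final) estradiol for 22 h before luminescence detection.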

[11] = biological target: Thyrotropin receptor (Homo sapiens) (UniProt P16473); assay: qHTS assay to identify small molecule agonists of the thyroid stimulating hormone receptor (TSHR) signaling pathway (AID 1224843; calls by dose curve; further: nearly all actives have a fitted effect of over 45% in size; further: potency means the concentration at half of the fitted maximal effect)
Outline: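 Cell line HEK293 with TSHR; density 800/well. Exposure 30 min RT. Readout HTRF cAMP (cAMP-d2/anti-cAMP-cryptate), 1 h RT before reading.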

[12] = biological target: Estrogen receptor beta (Homo sapiens) (UniProt Q92731); assay: qHTS assay to identify small molecule agonists of the estrogen receptor beta (ER-beta) signaling pathway (AID 1259377; active means well fitted activation curve with a large enough effect in the signal ratio in the repeat runs, not every such curve was filed as active; the % refers to the signal ratio)
Outline: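 Reporter cells (HEK293T, ER-beta-UAS-bla) receive compounds or DMSO after a 6 hr pre-incubation. They then incubate 16 hr at 37C/5% CO2, and fluorescence from LiveBLAzer B/G substrate is measured after 2 hours at room temperature.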

[13] = qHTS assay to identify small molecule agonists of the progesterone receptor (PR) signaling pathway - cell viability counter screen (AID 1346799; calls by dose curve; further: nearly all actives have a fitted effect of over 45% in size; further: potency means the concentration at half of the fitted maximal effect)
Outline: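 Multiplexed viability read: CellTiter-Glo luminescence, 30 min RT, following LiveBLAzer FRET measurement on PR-UAS-bla HEK293T cells exposed to compounds 16 hr.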

[14] = biological target: Thyrotropin-releasing hormone receptor (Homo sapiens) (UniProt P34981); assay: qHTS assay to identify small molecule antagonists of the thyrotropin-releasing hormone receptor (TRHR) signaling pathway (AID 1346877; active means well fitted inhibition curve with a large enough effect in the repeat runs, not every such curve was filed as active; further: series mostly up to about 51 µM)
Outline: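 Cells (TRHR-HEK293) are plated and kept 18 h at 37 °C/5% CO2. A calcium-sensitive dye is added for 2 h, compound follows for 5 min at room temperature, and TRH is then given at 1 nM final.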

[15] = qHTS assay to identify small molecule antagonists of the estrogen related receptor signaling pathway with the pleiotropic PPARgamma coactivator (PGC) from Tox21 10K library (AID 1224841; call rule not given here; further: actives are mostly falling curves and most rising ones were filed inactive; nearly all actives have a fitted effect of over 50% in size; further: potency means the concentration at half of the fitted maximal effect; on activity, negative = inhibition: series mostly up to about 92 µM)
Outline: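 Antagonism in this quantitative HTS is taken from loss of luciferase signal in PGC/ERR cells. Cells (2,000/well) are treated with compounds in DMSO after a 6 h settling period and read by One-Glo luminescence after 18 h.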

[16] = qHTS RealTime-Glo MT Cell Viability Assay in HEK293 cells - 8 hour (AID 1224887); further: nearly all actives have a fitted effect of over 50% in size; further: potency means the concentration at half of the fitted maximal effect; on activity change, negative = cytotoxicity: top concentration of the series differs between compounds
Outline: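 Nonlytic bioluminescent viability monitoring. HEK293 at 600 cells/well with reagent; 5 h settle; compound transfer by pintool; plates held at 37 C and read at set time points.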

[17] = qHTS assay to identify small molecule agonists of the estrogen receptor beta (ER-beta) signaling pathway - cell viability counter screen (AID 1259380); further: nearly all actives have a fitted effect of over 30% in size; further: potency means the concentration at half of the fitted maximal effect
Outline: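 Same-well viability counter screen. Cells: ER-beta-UAS-bla HEK293T, plated 6 hr before compound, in 2% charcoal-stripped FBS. Compound exposure 16 hr, 37C; viability by CellTiter-Glo luminescence after 30 min at room temperature.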

[18] = biological target: Thyrotropin receptor (Homo sapiens) (UniProt P16473); assay: qHTS assay to identify small molecule antagonists of the thyroid stimulating hormone receptor (TSHR) signaling pathway (AID 1259385; calls by dose curve; further: nearly all actives have a fitted effect of over 20% in size; further: potency means the concentration at half of the fitted maximal effect)
Outline: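 TSHR-HEK293 cells were plated and held 18 h at 37C/5% CO2, then given compound plus Ro20-1724 and stimulated with TSH at 1.5 ng/mL final. After 30 min at room temperature, cAMP was detected with cAMP-d2/anti-cAMP-cryptate (1 h) by fluorescence.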

[19] = qHTS assay for identifying genotoxic compounds that show differential cytotoxicity against isogenic chicken DT40 cell lines with known DNA damage response pathways - Rev3 mutant cell line (AID 743014); further: nearly all actives have a fitted effect of over 55% in size; further: potency means the concentration at half of the fitted maximal effect
[20] = qHTS assay to identify small molecule agonists of H2AX - cell viability counter screen (AID 1224847; calls by dose curve; further: nearly all actives have a fitted effect of over 30% in size; further: potency means the concentration at half of the fitted maximal effect; on activity change, negative = cytotoxicity: top concentration of the series differs between compounds)
Outline: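 Compounds tested at 15 concentrations were incubated 3 hr at 37C with wild-type CHO-K1 cells; cellular ATP-based luminescence (CellTiter-Glo) indicated viability.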

Thyrotropin receptor (Homo sapiens), sequence (P16473 whole entry, looked up): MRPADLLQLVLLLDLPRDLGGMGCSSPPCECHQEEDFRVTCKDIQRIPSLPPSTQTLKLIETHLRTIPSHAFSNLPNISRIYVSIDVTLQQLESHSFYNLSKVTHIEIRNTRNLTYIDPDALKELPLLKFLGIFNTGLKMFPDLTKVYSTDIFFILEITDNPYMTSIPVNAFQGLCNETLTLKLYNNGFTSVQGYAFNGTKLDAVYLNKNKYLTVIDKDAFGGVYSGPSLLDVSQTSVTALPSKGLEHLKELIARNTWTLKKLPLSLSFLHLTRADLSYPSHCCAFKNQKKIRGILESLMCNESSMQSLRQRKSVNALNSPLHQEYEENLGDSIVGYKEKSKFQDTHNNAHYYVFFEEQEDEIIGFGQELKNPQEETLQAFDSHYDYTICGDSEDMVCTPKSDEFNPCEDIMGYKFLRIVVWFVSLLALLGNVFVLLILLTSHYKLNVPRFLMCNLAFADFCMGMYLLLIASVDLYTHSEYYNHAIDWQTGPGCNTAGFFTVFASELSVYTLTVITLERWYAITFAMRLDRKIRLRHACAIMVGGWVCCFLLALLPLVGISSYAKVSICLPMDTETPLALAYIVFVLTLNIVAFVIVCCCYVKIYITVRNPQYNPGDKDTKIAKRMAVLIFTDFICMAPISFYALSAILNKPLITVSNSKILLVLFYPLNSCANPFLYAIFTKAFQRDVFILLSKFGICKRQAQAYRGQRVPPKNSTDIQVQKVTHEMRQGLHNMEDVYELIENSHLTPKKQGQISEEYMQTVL
Estrogen receptor (Homo sapiens), sequence (P03372 whole entry, looked up): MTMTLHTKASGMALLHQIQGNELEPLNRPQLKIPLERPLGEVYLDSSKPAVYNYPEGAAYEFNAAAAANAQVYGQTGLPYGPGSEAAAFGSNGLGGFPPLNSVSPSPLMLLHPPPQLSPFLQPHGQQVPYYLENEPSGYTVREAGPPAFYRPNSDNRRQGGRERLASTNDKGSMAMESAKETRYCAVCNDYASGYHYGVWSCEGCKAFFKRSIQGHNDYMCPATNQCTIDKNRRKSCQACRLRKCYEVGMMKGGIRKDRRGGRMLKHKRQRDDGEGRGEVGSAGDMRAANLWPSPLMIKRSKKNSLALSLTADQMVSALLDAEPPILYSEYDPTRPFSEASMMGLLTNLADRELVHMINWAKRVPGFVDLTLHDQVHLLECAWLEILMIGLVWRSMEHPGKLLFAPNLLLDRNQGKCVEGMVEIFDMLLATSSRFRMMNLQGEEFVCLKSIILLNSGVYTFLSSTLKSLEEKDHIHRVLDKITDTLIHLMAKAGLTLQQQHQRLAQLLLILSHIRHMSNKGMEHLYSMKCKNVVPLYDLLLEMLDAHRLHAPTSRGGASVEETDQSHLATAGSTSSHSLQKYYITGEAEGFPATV
Estrogen receptor beta (Homo sapiens), sequence (Q92731 whole entry, looked up): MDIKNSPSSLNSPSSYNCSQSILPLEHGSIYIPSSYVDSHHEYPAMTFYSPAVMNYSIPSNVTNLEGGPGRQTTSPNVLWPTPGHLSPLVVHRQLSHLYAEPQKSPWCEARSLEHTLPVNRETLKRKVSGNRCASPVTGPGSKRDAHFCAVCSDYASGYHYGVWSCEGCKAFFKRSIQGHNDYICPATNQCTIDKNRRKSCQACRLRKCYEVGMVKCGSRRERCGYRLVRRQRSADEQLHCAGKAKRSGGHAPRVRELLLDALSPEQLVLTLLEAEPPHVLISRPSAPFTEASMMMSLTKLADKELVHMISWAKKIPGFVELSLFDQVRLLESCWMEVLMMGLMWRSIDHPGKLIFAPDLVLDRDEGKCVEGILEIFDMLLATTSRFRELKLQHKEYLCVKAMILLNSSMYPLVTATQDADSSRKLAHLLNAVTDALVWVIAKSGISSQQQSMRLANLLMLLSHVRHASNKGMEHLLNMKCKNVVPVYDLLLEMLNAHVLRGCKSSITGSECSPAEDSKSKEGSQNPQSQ
Thyrotropin-releasing hormone receptor (Homo sapiens), sequence (P34981 whole entry, looked up): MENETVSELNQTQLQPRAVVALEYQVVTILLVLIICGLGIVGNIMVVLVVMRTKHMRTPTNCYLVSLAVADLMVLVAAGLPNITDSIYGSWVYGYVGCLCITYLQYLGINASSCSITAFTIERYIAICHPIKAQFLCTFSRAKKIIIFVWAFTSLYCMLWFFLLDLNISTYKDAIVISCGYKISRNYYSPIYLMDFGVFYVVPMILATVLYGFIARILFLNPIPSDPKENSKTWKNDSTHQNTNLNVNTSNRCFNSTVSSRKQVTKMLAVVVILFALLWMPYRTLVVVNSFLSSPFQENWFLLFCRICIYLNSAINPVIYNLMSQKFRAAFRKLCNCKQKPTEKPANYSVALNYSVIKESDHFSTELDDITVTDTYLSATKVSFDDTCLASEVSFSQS

O=[N+]([O-])c1c(Cl)c(Cl)cc(Cl)c1Cl
Potency [1]: inactive
Potency [2]: inactive
Potency [3]: inactive
Potency [4]: inactive
Potency [5]: inactive
Potency [6]: inactive
Potency [7]: inactive
Potency [8]: inactive
Potency [9]: inactive
Potency [10]: inactive

ClC(Cl)=C(c1ccc(Cl)cc1)c1ccccc1Cl
Potency [11]: inactive
Potency [10]: inactive
outcome [12]: inactive
Potency [13]: inactive
outcome [14]: inactive

Cc1cc(C)c(C(=O)P(=O)(c2ccccc2)c2ccccc2)c(C)c1
Potency [15]: 54.5 µM (active)
Potency [11]: inactive
Potency [9]: 54.5 µM (active)
Potency [16]: 43.6 µM (active)
Potency [10]: inactive
Potency [17]: 61.1 µM (active)
Potency [18]: inactive

CC1COC(Cn2cncn2)(c2ccc(Oc3ccc(Cl)cc3)cc2Cl)O1 (stereo unspecified)
Potency [1]: inactive
Potency [2]: inactive
Potency [3]: inactive
Potency [4]: inactive
Potency [5]: inactive
Potency [6]: inactive
Potency [7]: inactive
Potency [8]: inactive
Potency [19]: 0.686 µM (active)
Potency [15]: 8.63 µM (active)
Potency [11]: inactive
Potency [20]: 101 µM (active)
Potency [9]: 4.33 µM (active)
Potency [16]: 21.9 µM (active)
Potency [10]: 10.9 µM (active)
outcome [12]: inactive

CC(c1ccccc1)(c1ccc(O)cc1)c1ccc(O)cc1
Potency [15]: 34.4 µM (active)
Potency [11]: 15.4 µM (active)
Potency [9]: 61.1 µM (active)
Potency [10]: inactive
outcome [12]: inactive
Potency [17]: 54.5 µM (active)
Potency [18]: inactive
outcome [14]: inactive

Cc1ccc2nc3sc(=O)sc3nc2c1
activation [11]: -7.09% [at 19 µM]
activity change, negative = cytotoxicity [20]: 0.633% [at 31.6 µM]
activity change, negative = cytotoxicity [16]: 4.11% [at 15.8 µM]
activity change, negative = inhibition [10]: -0.302% [at 19 µM]
activity change, negative = inhibition [18]: 2.89% [at 19 µM]
activity change, negative = cytotoxicity [13]: -2.84% [at 19 µM]
activity, negative = inhibition [14]: 3.17% [at 10.5 µM]

Cc1cc(C(C)(C)c2ccc(O)c(C)c2)ccc1O
Potency [1]: inactive
Potency [2]: inactive
Potency [3]: inactive
Potency [4]: inactive
Potency [5]: inactive
Potency [6]: inactive
Potency [7]: inactive
Potency [8]: inactive
Potency [19]: inactive
Potency [15]: 9.23 µM (active)
Potency [11]: 46.2 µM (active)
Potency [20]: 108 µM (active)
Potency [9]: 26 µM (active)
Potency [16]: 23.4 µM (active)
Potency [17]: 29.2 µM (active)
Potency [18]: inactive

N#Cc1cc([N+](=O)[O-])ccc1N
Potency [11]: inactive
Potency [9]: inactive
Potency [16]: inactive
Potency [10]: inactive
outcome [12]: inactive
Potency [17]: inactive
Potency [18]: inactive
Potency [13]: inactive
outcome [14]: inactive

Cc1ccc(N(SC(F)(Cl)Cl)S(=O)(=O)N(C)C)cc1
Potency [1]: inactive
Potency [2]: inactive
Potency [3]: inactive
Potency [4]: inactive
Potency [5]: inactive
Potency [7]: inactive
Potency [8]: inactive
Potency [19]: 0.122 µM (active)
Potency [15]: 24.3 µM (active)
Potency [20]: 89.8 µM (active)
Potency [9]: 24.3 µM (active)
Potency [16]: 12.3 µM (active)
outcome [12]: inactive
Potency [17]: 54.5 µM (active)
Potency [18]: 61.1 µM (active)
Potency [13]: inactive

ClC1=C(Cl)[C@]2(Cl)[C@@H]3[C@@H](Cl)[C@H]4O[C@H]4[C@@H]3C1(Cl)C2(Cl)Cl
Potency [1]: inactive
Potency [2]: inactive
Potency [3]: inactive
Potency [4]: inactive
Potency [6]: inactive
Potency [7]: inactive
Potency [8]: inactive
Potency [19]: 34.4 µM (active)
Potency [15]: inactive
Potency [20]: 113 µM (active)
outcome [12]: inactive

CCOC(=O)C(O)(c1ccc(Cl)cc1)c1ccc(Cl)cc1
Potency [1]: inactive
Potency [2]: inactive
Potency [3]: inactive
Potency [4]: inactive
Potency [5]: inactive
Potency [6]: inactive
Potency [7]: inactive
Potency [8]: inactive
Potency [19]: 2.19 µM (active) and 24.3 µM (active)
Potency [20]: 90.7 µM (active) and 56.6 µM (active)
Potency [16]: 22.1 µM (active)
Potency [10]: 61.1 µM (active)
outcome [12]: inactive
outcome [14]: inactive

O=C(c1ccccc1)C(Cl)Cl
Potency [15]: 68.6 µM (active)
Potency [10]: inactive
outcome [12]: inactive
Potency [17]: inactive
Potency [13]: inactive
outcome [14]: inactive

O=S(=O)(C(Cl)(Cl)Cl)C(Cl)(Cl)Cl
Potency [20]: 89.8 µM (active)
Potency [9]: 54.5 µM (active)
Potency [16]: 15.5 µM (active)
Potency [10]: 27.3 µM (active)
Potency [17]: 21.7 µM (active)
Potency [13]: inactive

Cc1nnc2n1-c1sc(CCc3ccc(CC(C)C)cc3)cc1C(c1ccccc1Cl)=NC2C (stereo unspecified)
Potency [1]: inactive
Potency [3]: inactive
Potency [4]: inactive
Potency [5]: inactive
Potency [6]: inactive
Potency [7]: inactive
Potency [8]: inactive
Potency [19]: 16.8 µM (active)
Potency [15]: 10.6 µM (active)
Potency [11]: 18.8 µM (active)
Potency [9]: 9.44 µM (active)
Potency [16]: 21.3 µM (active)
Potency [10]: 29.8 µM (active)
outcome [12]: inactive
Potency [17]: 29.8 µM (active)
Potency [18]: inactive
outcome [14]: inactive

Nc1ccc([N+](=O)[O-])cc1
Potency [2]: inactive
Potency [3]: inactive
Potency [5]: inactive
Potency [6]: inactive
Potency [7]: inactive
Potency [8]: inactive
Potency [19]: 13.3 µM (active)
Potency [15]: inactive
Potency [20]: 101 µM (active)
Potency [9]: 7.7 µM (active)
Potency [16]: 21.9 µM (active)
Potency [17]: 27.3 µM (active)
Potency [13]: 7.7 µM (active)
